Screen size: about 350,000 compounds; about 9,900 (2.8%) were called active. Not shown: some 15% with an inconclusive outcome. Shown is part of a subset that was picked to be rich in actives. Values without a mark were called inactive. Calls come from the whole dose curve; as a rule, active = well fitted activation curve with a large enough effect; inconclusive = small, poorly fitted or top-dose-only effect; inactive = no such curve, though single readings can be large or run the other way.
Assay: A quantitative high throughput screen for small molecules that induce DNA re-replication in MCF 10a normal breast cells. For activity, positive = re-replication: % of control where 0% means no effect. Note: nearly all actives have a fitted effect of over 50% in size.
Settings: MCF 10A DNA re-replication, Hoechst nuclear intensity, 48 h; series mostly up to 46.1 µM; activity, positive = re-replication: at the top concentration
Potency is the fitted concentration of half-maximal effect.

| Structure (SMILES) | activity, positive = re-replication | Potency |
| --- | --- | --- |
| Cc1ccc(Cn2c(C)c3cnn(CC(=O)NCCN4CCOCC4)c(=O)c3c2C)cc1 | -2.54% | – |
| Cc1c(CCC(=O)O)c(=O)oc2cc3occ(-c4ccccc4)c3cc12 | -9.98% | – |
| O=C(OCc1ccccc1)c1ccc(O)cc1 | 0.461% | – |
| CCc1noc(C)c1C(=O)Nc1nc2ccc(OC)cc2s1 | -2.02% | – |
| Cn1nccc1C(=O)NC1CCCc2c1cnn2-c1ccccc1F (centres undefined) | 10.6% | – |
| CC(C)(O)C(=O)NN(C(=O)c1ccccc1)c1cccc(Br)c1 | 0.0132% | – |
| Cc1ccccc1C(=O)Nc1ccc(N2CCCCCC2)cc1 | – | 18.4 µM (active) |
| CCOc1cccc2cc(C(=O)OCC(=O)Nc3c(C)cccc3CC)c(=O)oc12 | -4.55% | – |
| O=C(/C=C/c1ccccc1)N/C(=C/c1ccccc1)C(=O)Nc1ccccc1O | 0.812% | – |
| COc1ccc(/C=C/C(=O)OCC(=O)N2CCN(S(=O)(=O)c3ccc(C)cc3C)CC2)cc1OC | 8.11% | – |
| COc1ccc(CCNc2nc(-c3cccc(NC(C)=O)c3)cs2)cc1OC | 28.6% | – |
| COc1ccc(C2NCCCC2c2ccccc2)cc1 (centres undefined) | 0.784% | – |
| COc1ccc(N/C=C(\C2OC(=O)c3ccccc32)[N+](=O)[O-])cc1 (centres undefined) | -46.4% | – |
| O=C(NCCCN1CCOCC1)c1ccc2c(c1)N(Cc1cccc(F)c1)C(=O)c1ccccc1S2 | -2.53% | – |
| COc1ccccc1N1CC(O)=C(c2nc3ccccc3s2)C1=N | -0.695% | – |
| CCn1c(=O)cc(SCC(=O)NCCC2=CCCCC2)c2ccccc21 | 1.51% | – |
| CC(=O)c1c(N2CCOCC2)nc(=S)n(-c2cc(C)ccc2C)c1C | – | 1.3 µM (active) |
| CC(=O)c1c(OCC(=O)N(C)C2CCCCC2)ccc2c(C)cc(=O)oc12 | -5.05% | – |
| C=CCO/N=C(\C)c1c(O)c(C)c(-c2ccccc2)n(-c2ccccc2)c1=O | 19.9% | – |
| CCOC(=O)c1c(-c2ccccc2)oc2cc(Br)c(O)cc12 | – | 16.4 µM (active) |
| Cc1cccn2c(=O)c3cc(C#N)c(=NC(=O)c4cccnc4)n(CC4CCCO4)c3nc12 (centres undefined) | – | 13 µM (active) |
| CSc1ncccc1C(=O)NCC(c1ccco1)N1CCCCC1 (centres undefined) | -0.472% | – |
| Cc1ccc(-c2csc(NC(=O)Cn3[nH]c(=O)c4ccccc4c3=O)n2)cc1 | – | 3.26 µM (active) |
| Cc1cc(C(=O)OCC(=O)N2C(C)CCCC2C)c2ccccc2n1 (centres undefined) | 3.65% | – |
| COc1ccc(/C=C(\C#N)c2c[nH]c3ccccc23)cc1 | – | 13 µM (active) |

| Structure (SMILES) | activity, positive = re-replication | Potency |
| --- | --- | --- |
| COCC(=O)N=Nc1c(O)[nH]c2ccccc12 | -10.6% | – |
| CC(C)(C)NS(=O)(=O)NC(=O)C1=C(N2CCCC2)COC1=O | 11.9% | – |
| O=C(Nc1ccnc(-c2ccncc2)n1)c1cccs1 | – | 0.259 µM (active) |
| CCOc1ccc(C(=O)NCC(=O)N2CCN(c3ccc(C(F)(F)F)cn3)CC2)cc1 | -2.51% | – |
| CCOC(=O)c1sc(NC(=O)COc2ncnc3ccccc23)c(C(=O)OCC)c1C | 25.7% | – |
| C[C@H]1COC(=O)[C@H](CC(=O)OC(C)(C)C)C/C=C\C[C@@H](CC(=O)N[C@H](CO)Cc2ccccc2)C(=O)N1 | -2.57% | – |
| CCOc1ccccc1C1C(C(=O)OC)=CN(C)C=C1C(=O)OC | – | 14.6 µM (active) |
| CCOc1cc(-c2cc(-c3ccc(OC)cc3)nc(N)c2C#N)ccc1O | 12.9% | – |
| Cc1ccc(Nc2nc(-c3ccc(O)cc3O)cs2)nc1 | 24.9% | – |
| CCN1CCN(c2cc3nc(C)n(Cc4ccccc4)c(=O)c3cc2NC(=O)c2ccccc2F)CC1 | – | 18.4 µM (active) |
| CC1CCCC(NC(=O)c2cc(-c3ccncc3)nc3ccccc23)C1C (centres undefined) | 182% | – |
| CCOC(=O)N1CCN(CC(=O)c2c(C)[nH]c3ccccc23)CC1 | 12% | – |
| C=CCC[C@H](Cc1ccc(F)cc1)C(=O)OC[C@H](C)NC(=O)[C@H](CC=C)CC(=O)N(CCO)Cc1ccccc1 | -0.934% | – |
| COc1ccc(-c2csc(NC(=O)COC(=O)c3ccc(Br)o3)n2)cc1 | 0.665% | – |
| CC(=O)NC(=O)c1ccccc1O | -0.337% | – |
| Cc1cc(C)cc(NC(=O)CN2C(=O)c3ccccc3C2=O)c1 | -6.92% | – |
| O=C(CSc1ncnc2sccc12)N1CCN(C(=O)c2cccs2)CC1 | 7.41% | – |
| Cc1cccc(C)c1NC(=O)CN(C)C(=O)CCC(=O)c1ccccc1 | -6.85% | – |
| COc1cc(O)c2c(=O)c3c(O)c(O)ccc3oc2c1OC | -33.2% | – |
| Cc1nc(-c2ccc(Cl)cc2)sc1C(=O)NN | – | 16.4 µM (active) |
| N#Cc1c(-c2ccccc2)nc(SCc2ccc([N+](=O)[O-])cc2)[nH]c1=O | 8.55% | – |
| Cn1c(=O)c2c(ncn2CC(COCc2ccccc2Cl)OCc2ccccc2Cl)n(C)c1=O (centres undefined) | – | 13 µM (active) |
| COc1ccc(CCc2nc(-c3cccs3)no2)cc1 | 20.4% | – |
| CCOC(=O)CCCN1CC(O)=C(c2nc3ccccc3s2)C1=N | -4.68% | – |
| COC(=O)c1c(NC(=O)CCCC(=O)O)sc2c1CCCCC2 | -2.78% | – |

| Structure (SMILES) | activity, positive = re-replication | Potency |
| --- | --- | --- |
| CCCN(C(=O)COC(=O)CNS(=O)(=O)c1ccc(NC(C)=O)cc1)C1CCS(=O)(=O)C1 (centres undefined) | -8.12% | – |
| Cc1ccc(C(=O)Nc2ccn(C)n2)cc1 | -0.0546% | – |
| O=C1CCC/C=C/C[C@@H](CC(=O)N(CCO)Cc2ccccc2)C(=O)NC[C@H](c2ccccc2)O1 | -4.51% | – |
| CCC1(C)NC(=O)N(CC(=O)N2CCN(c3cccc(Cl)c3)CC2)C1=O (centres undefined) | -4.79% | – |
| COc1ccc(NC(=O)/C(N=Nc2cccc(S(=O)(=O)Nc3ccc(SC(F)F)cc3)c2)=C(\C)O)cc1 | 3.02% | – |
| CN(c1ccccc1)S(=O)(=O)c1ccc(C(=O)N2CCN(c3ccccc3Cl)CC2)cc1 | 11.7% | – |
| O=C(c1ccc(Cl)nc1)N1CCN(S(=O)(=O)c2ccc3c(c2)OCCO3)CC1 | -10.9% | – |
| O=C(Nc1nnc(SCc2c(Cl)cccc2Cl)s1)c1cccc([N+](=O)[O-])c1 | 21% | – |
| COc1cccc(OC)c1C(=O)Nc1sc2c(c1C(N)=O)CCCC2 | 0.648% | – |
| CC(C)n1ncc2c(C(=O)Nc3ccc(CC#N)cc3)cc(C3CC3)nc21 | 4.57% | – |
| CCOC(=O)N/N=C/c1cn(Cc2ccccc2Cl)c2ccccc12 | 3.11% | – |
| O=C(COC(=O)COc1ccccc1F)Nc1cccc(S(=O)(=O)N2CCCCC2)c1 | -4.89% | – |
| COc1ccc(-c2cc(C(=O)n3cnc4ccccc43)c3ccccc3n2)cc1 | 10.2% | – |
| Cc1ccc(NC(=O)C2CC(=O)N(c3ccc4c(c3)OCCO4)C2)cc1S(=O)(=O)N1CCCCCC1 (centres undefined) | 19.6% | – |
| O=C1Nc2c(Br)cc(Br)cc2C1(O)N1CCOCC1 (centres undefined) | – | 8.2 µM (active) |
| Cc1c(C(C)CCCO)oc(=O)c2c1Oc1c(C)c(C(C)C[C@@H](C)O)oc(=O)c1C2 (some centres undefined) | -16.4% | – |
| N#Cc1c2c(c(-c3ccccc3)[nH]c1=O)CCCC2 | -3.44% | – |
| COc1ccc(-c2nn(-c3ccccc3)cc2/C=N/Nc2ccccn2)cc1OC | – | 23.1 µM (active) |
| FC(F)(F)c1nnc2ccc(N3CCN(c4ccccc4)CC3)nn12 | -15.9% | – |
| COc1ccccc1C1CCN(c2ccc([N+](=O)[O-])cn2)CC1 | 19.6% | – |
| O=C(NN=Cc1ccccc1)c1ccccc1 | 2.48% | – |
| COC(=O)c1ccc(C(=O)NC2CC(C)(C)Cc3c2cnn3-c2ccc(F)cc2)nc1 (centres undefined) | – | 20.6 µM (active) |
| Cc1ccc2c(O)c(Cc3ccccc3)c(=O)[nH]c2n1 | -29.4% | – |
| O=C(Nc1cc(S(=O)(=O)N2CCCCC2)ccc1Cl)C1COc2ccccc2O1 (centres undefined) | 4.49% | – |
| O=C(/C=C/c1ccccc1)c1ccccc1O | – | 20.6 µM (active) |

| Structure (SMILES) | activity, positive = re-replication | Potency |
| --- | --- | --- |
| O=C(c1cc2ccccc2o1)N1CCN(S(=O)(=O)c2ccc(Cl)s2)CC1 | 14.5% | – |
| O=C1C[C@@H]2c3c(cccc3CN1Cc1ccccc1)C[C@@H](O)[C@H]2O | -8.32% | – |
| O=C(Cc1ccc(NC(=O)C2CCCN(C(=O)C3CCCCC3)C2)cc1)Nc1cccc(C(=O)N2CCCCC2)c1 (centres undefined) | 12.1% | – |
| CCSc1nsc(NC(=O)Nc2cccc(C(C)=O)c2)n1 | – | 16.4 µM (active) |
| O=c1oc2ccccc2cc1-c1cn(-c2ccccc2)c(=S)[nH]1 | – | 5.8 µM (active) |
| COc1cccc(CNC(=O)Cc2csc(Nc3nc(=S)[nH]c4ccccc34)n2)c1 | 21.3% | – |
| COc1ccc(Cl)cc1NC(=O)COC(=O)c1ccc(Br)o1 | 11.8% | – |
| Cc1ccc(S(=O)(=O)NCC(=O)NNC(=O)c2ccc(Br)cc2)cc1C | 5.77% | – |
| CN1c2ccc([N+](=O)[O-])cc2C(C)(C)C12C=Cc1cc(C(=O)O)ccc1O2 (centres undefined) | -11.9% | – |
| CCOc1ccc(NC(=O)CN(C)C(=O)CCSc2ccc(F)cc2)cc1OCC | 14.2% | – |
| COC(=O)CCCCCN1C(=O)NC(c2ccc(-c3ccccc3)cc2)C(C(=O)OCc2ccccc2)=C1C (centres undefined) | – | 3.26 µM (active) |
| O=C(NCc1ccccc1)c1ccc(S(=O)(=O)Nc2cccc(C(F)(F)F)c2)cc1 | 4.4% | – |
| COc1ccc(OC)c(CN2CCN(C(=O)CNC(=O)c3cc(C)cc(C)c3)CC2)c1 | 15% | – |
| Cc1ccc(OCCNC(=O)CN2C(=O)NC3(CCCC3)C2=O)cc1 | 11.1% | – |
| COc1ccccc1CCNC(=O)C(=O)NCCC1CCCCN1S(=O)(=O)c1cccs1 (centres undefined) | -15.6% | – |
| O=C(Nc1cccc(Br)c1)c1ccc2snnc2c1 | 8.15% | – |
| CCOC(=O)C1CCN(C(=O)CN2C(=O)NC(C)(c3ccc4cc(OC)ccc4c3)C2=O)CC1 (centres undefined) | 13.8% | – |
| COc1ccc(/C=N/NC(=O)CNC(=O)c2ccc(S(=O)(=O)N3CCCC3)cc2)c(OC)c1 | -0.59% | – |
| COc1cc(/C=N/Nc2ccc(C)cc2)cc(Br)c1O | – | 25.9 µM (active) |
| CC(C)(C)OC(=O)C[C@@H]1C/C=C\C[C@@H](CC(=O)N[C@@H](CO)Cc2ccccc2)C(=O)N2CCC[C@H]2COC1=O | 3.69% | – |
| O=C(COC(=O)c1n[nH]c2ccccc12)Nc1ccccc1Br | 1.38% | – |
| Cc1ccc(-c2csc(C(C#N)=C(O)CN3CCN(C(=O)c4ccco4)CC3)n2)cc1 | 11.7% | – |
| COc1ccc(OC)c(Cc2cnc3nc(N)nc(N)c3c2C)c1 | 15.9% | – |
| COc1ccc(CNC(=O)C[C@H]2C[C@H](C(=O)N3CCOCC3)[C@@]3(C)c4[nH]c5cc(CCC(=O)N(C)C)ccc5c4CCN3C2=O)cc1OC | -2.67% | – |

Reference: PubChem BioAssay AID624296 (National Center for Advancing Translational Sciences (NCATS), 2012)
